From PubChem BioAssay (NCATS) come the findings set out here.

Inconclusive results are not listed. Entries that show only a call come without a potency. The source made the active and inactive calls. Calls come from the whole dose curve; as a rule, active = well fitted inhibition curve with a large enough effect; inconclusive = small, poorly fitted or top-dose-only effect; inactive = flat fitted curve, though single readings scatter.
Potency is the fitted concentration of half-maximal effect.

Ubiquitin carboxyl-terminal hydrolase 1 (Homo sapiens), sequence (O94782 whole entry, looked up): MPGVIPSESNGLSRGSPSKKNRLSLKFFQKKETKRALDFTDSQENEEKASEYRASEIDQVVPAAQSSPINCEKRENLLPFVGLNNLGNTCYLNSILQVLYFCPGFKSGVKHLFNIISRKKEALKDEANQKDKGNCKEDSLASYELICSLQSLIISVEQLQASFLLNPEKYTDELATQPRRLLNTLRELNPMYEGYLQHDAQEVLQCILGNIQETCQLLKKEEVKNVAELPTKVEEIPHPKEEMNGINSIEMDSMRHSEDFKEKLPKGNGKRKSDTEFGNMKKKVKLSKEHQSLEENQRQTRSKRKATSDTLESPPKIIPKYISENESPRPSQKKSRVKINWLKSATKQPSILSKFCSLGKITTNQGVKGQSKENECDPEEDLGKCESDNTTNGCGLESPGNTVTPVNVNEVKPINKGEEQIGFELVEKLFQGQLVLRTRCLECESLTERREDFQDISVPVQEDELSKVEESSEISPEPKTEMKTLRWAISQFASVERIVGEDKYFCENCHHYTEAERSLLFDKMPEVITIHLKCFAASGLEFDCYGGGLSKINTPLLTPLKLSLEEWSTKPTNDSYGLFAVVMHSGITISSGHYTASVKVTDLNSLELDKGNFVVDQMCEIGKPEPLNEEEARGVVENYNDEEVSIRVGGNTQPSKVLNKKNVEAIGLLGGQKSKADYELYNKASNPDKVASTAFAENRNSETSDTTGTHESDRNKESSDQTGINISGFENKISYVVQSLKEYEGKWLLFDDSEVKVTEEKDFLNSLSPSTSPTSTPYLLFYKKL

The test deals with Ubiquitin carboxyl-terminal hydrolase 1 (Homo sapiens) (UniProt O94782). In words: Inhibitors of USP1/UAF1: Pilot qHTS (AID 504865). Note: nearly all actives have a fitted effect of over 35% in size. The note with it: purified USP1/UAF1, Ub-rhodamine cleavage fluorescence; series mostly up to 114 µM. Summed up:
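1nM USP1/UAF1 + cpd, 15 min RT; start w/ Ub-Rho 150nM final; kinetic FL 480/540 nm, 6 reads q60 s. Buffer 50mM HEPES pH 7.8, 0.5mM EDTA, 1mM TCEP, 0.01% Tween-20, 0.1 mg/ml BSA.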
In general terms: Quantitative high-throughput screening tests each substance at several concentrations.
As for `CNC1C(O)C(O[C@H]2C(O)[C@@H](OC3OC(CN)=CCC3N)[C@H](N)C[C@@H]2N)OC[C@]1(C)O` (some centres not stated), the Potency entry is “inactive”.

Consider `COC1=CC(=O)C=C(OC)C1=O`, for which the Potency entry was “inactive”.

With `COc1ccc(-c2coc3cc(OC)cc(OC)c3c2=O)cc1`, the Potency entry was “inactive”.

As to `CC1CC2C(C(O)C[C@]3(C)C2CC[C@]3(O)C(=O)CO)[C@]2(C)C=CC(=O)C=C12` (some centres not stated), the Potency result was “inactive”.

Consider `C[C@]12CCC(=O)C=C1CCC1C2C(O)C[C@]2(C)C1CC[C@]2(O)C(=O)COC(=O)CCC(=O)O` (some centres not stated), for which the Potency entry is “inactive”.

As for `COc1ccc2c3c1OC1CC(O)C=C[C@@]31CCN(C)C2` (some centres not stated), the Potency result was “inactive”.

Regarding `C=C1c2cccc(O)c2C(O)=C2C(=O)[C@]3(O)C(O)=C(C(N)=O)C(=O)C(N(C)C)C3C(O)C12` (some centres not stated), the Potency is 39.8 µM (active).

Turning to `C=C1C(=O)OC2C1CC/C(C)=C/CCC1(C)OC21` (configuration not stated), the Potency entry is “inactive”.

Take `COc1cc(OC)c2c(=O)c(-c3ccccc3)c(C)oc2c1OC`: the Potency result was “inactive”.

Consider `NC(N)=Nc1nc(CSCC/C(N)=N\S(N)(=O)=O)cs1`, for which the Potency result is “inactive”.

For the molecule `CS(C)(=O)=O`, the Potency entry was “inactive”.

For the molecule `CC1CC[C@@]23CCC4(C)[C@@]5(C)CCC6C(C)(C)C(=O)CC[C@@]6(C)C5C=C[C@@]4(OC2=O)C3C1C` (some centres not stated), the Potency result is “inactive”.

As to `CNCC(O)c1cccc(O)c1` (configuration not stated), the Potency result is “inactive”.

As for `O=C(O)/C=C/C=C/c1ccccc1`, the Potency result is “inactive”.

Regarding `NC(=O)c1ccc[n+]([C@@H]2OC(COP(=O)([O-])OP(=O)(O)OCC3OC(n4cnc5c(N)ncnc54)C(O)C3O)C(O)C2O)c1` (some centres not stated), the Potency result is “inactive”.

On to `Cc1cc(=O)oc2cc(O)c(O)cc12`, for which the Potency entry is “inactive”.

`NC1C(O)OC(CO)[C@@H](O)[C@@H]1O[C@H]1O[C@@H](C(=O)O)C(O)C(O)C1O` (some centres not stated): the Potency entry was “inactive”.

As to `COc1ccc(-c2c(O)c3c(OC)c4c(cc3oc2=O)OC(C)(C)CC4)cc1`, the Potency entry is “inactive”.

In the case of `Oc1ccc2c(c1)OCC1c3cc4c(cc3OC21)OCO4` (configuration not stated), the Potency entry was “inactive”.

Consider `O=c1c2cc(O)c(O)cc2oc2cc(O)c(C3OC(CO)C(O)C(O)C3O)c(O)c12` (configuration not stated), for which the Potency entry is “inactive”.

For `Cc1nnc(SCC2=C(C(=O)O)N3C(=O)C(NC(=O)Cn4cnnn4)[C@@H]3SC2)s1` (some centres not stated), the Potency entry is “inactive”.

`COc1cc2c(cc1OC)C(=O)OC2`: the Potency entry is “inactive”.

As to `COc1cc(C2c3cc4c(cc3C(OC3OC5COC(C)O[C@@H]5C(O)C3O)C3COC(=O)C23)OCO4)cc(OC)c1O` (some centres not stated), the Potency entry was “inactive”.

Consider `C=C1C(=O)C23C(O)C1CCC2[C@]12COC3(O)C(O)C1C(C)(C)CC[C@H]2O` (some centres not stated), for which the Potency entry is “inactive”.

`Cc1cc(O)cc(=O)o1`: the Potency entry is “inactive”.

Turning to `COc1ccc(-c2cc(=O)c3cc(OC)ccc3o2)cc1`, the Potency result is “inactive”.

On to `COC(=O)CC1[C@@]2(C)C[C@@]34OC5(C)OC6(CC[C@@]7(C)C(c8ccoc8)OC(=O)C(C(C)=O)C7[C@]6(O5)C(O)[C@@]3(O)C2O)[C@]14C` (some centres not stated), for which the Potency entry is “inactive”.
